This is an account of results in PubChem BioAssay (Tox21).

For test [1], the target named is Acetylcholinesterase (Homo sapiens) (UniProt P22303). In words: Acetylcholinesterase (AChE) small molecule antagonists: colormetric cell-based qHTS assay (AID 1347395). Note: nearly all actives have a fitted effect of over 30% in size. The method, boiled down: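 After overnight attachment at 37 C, SH-SY5Y cells get 30 min compound exposure; detection cocktail (acetylthiocholine, DTNB) then incubates 90 min at 37 C, and absorbance reflects AChE-generated thiocholine.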
(In qHTS, concentration-response curves come from the screen itself.)

For test [2] the target is unchanged. The experiment in a line: Acetylcholinesterase (AChE) small molecule antagonists: enzyme-based qHTS assay (AID 1347397). Note: nearly all actives have a fitted effect of over 55% in size. Note: potency is the fitted concentration of half-maximal effect. Particulars: Potency: AChE enzyme activity inhibition; outcome: AChE enzyme activity inhibition. The method, boiled down: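 In this quantitative HTS, compounds from the Tox21 10K collection were preincubated 30 min at ambient temperature with recombinant human AChE dispensed at 50 mU/mL. Hydrolysis of acetylthiocholine was then followed for 10 min by DTNB colour development.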

Test [3] has the same target. The experiment in a line: Acetylcholinesterase (AChE) small molecule antagonists: fluorescence cell-based qHTS assay (AID 1347398). Note: nearly all actives have a fitted effect of over 50% in size. Note: potency is the fitted concentration of half-maximal effect. To be noted: Potency: AChE activity; outcome: AChE activity. The method, boiled down:
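Cells (SH-SY5Y) attached overnight, were dosed with compound or DMSO vehicle for 30 min at 37 C, and then incubated 40 min at room temperature with acetylthiocholine and Thiolite Green; green fluorescence indexed AChE activity.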

The target is the same in test [4]. In words: Acetylcholinesterase (AChE) small molecule antagonists: enzyme-based qHTS assay with human liver microsomes (AID 1347399). Note: nearly all actives have a fitted effect of over 60% in size. To be noted: Potency: qHTS inhibition; outcome: qHTS inhibition. An outline of the steps: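 Recombinant human AChE (50 mU/mL in the enzyme mix) and human liver microsomes (0.25 mg/mL final) were preincubated with compound and NADPH (0.25 mg/mL final) for 30 min at 37 C. Acetylthiocholine/DTNB was then added; thiocholine was read colorimetrically after 10 min at room temperature.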

Inconclusive results are not listed. Where a structure was tested more than once in an assay, its records may differ in their call. Active and inactive are the calls of the source. Calls come from the whole dose curve.

Sequence of Acetylcholinesterase (Homo sapiens) (P22303 whole entry, looked up): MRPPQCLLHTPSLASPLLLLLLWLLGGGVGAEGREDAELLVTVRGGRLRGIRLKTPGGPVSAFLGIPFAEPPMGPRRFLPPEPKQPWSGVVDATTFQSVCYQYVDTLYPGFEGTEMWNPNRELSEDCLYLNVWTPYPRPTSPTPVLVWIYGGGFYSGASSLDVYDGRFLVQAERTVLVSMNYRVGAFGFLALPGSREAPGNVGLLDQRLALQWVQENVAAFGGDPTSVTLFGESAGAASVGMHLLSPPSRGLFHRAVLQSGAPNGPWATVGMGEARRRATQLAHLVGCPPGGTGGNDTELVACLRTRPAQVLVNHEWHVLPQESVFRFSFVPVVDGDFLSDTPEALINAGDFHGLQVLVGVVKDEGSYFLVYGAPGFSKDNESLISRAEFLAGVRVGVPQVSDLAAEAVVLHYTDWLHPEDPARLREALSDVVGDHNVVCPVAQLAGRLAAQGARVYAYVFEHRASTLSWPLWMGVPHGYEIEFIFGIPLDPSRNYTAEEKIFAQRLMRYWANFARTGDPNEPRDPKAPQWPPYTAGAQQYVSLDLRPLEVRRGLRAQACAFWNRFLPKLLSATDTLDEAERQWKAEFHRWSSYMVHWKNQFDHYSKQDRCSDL

`CC(=O)/C=C/c1ccco1`: the Potency entry in test [1], in test [2], in test [3] and in test [4] was “inactive” throughout.
Regarding `CCCCCC(=O)O`, the Potency result in test [1], in test [2], in test [3] and in test [4] was “inactive” each time.
With `C=C[Si]1(C)O[Si](C)(C=C)O[Si](C)(C=C)O[Si](C)(C=C)O1` (stereo not drawn), the Potency entry in test [1], in test [2], in test [3] and in test [4] was “inactive” in each case.
In the case of `NCCO`, the Potency result in test [1], in test [2], in test [3] and in test [4] was “inactive” each time.
In the case of `Nc1ccc(S(=O)(=O)NCc2ccccc2)cc1`, the Potency entry in test [1], in test [2], in test [3] and in test [4] was “inactive” each time.
As to `O=c1[nH]c(=O)n([C@H]2CCCO2)cc1F`, the Potency result in test [1], in test [2], in test [3] and in test [4] was “inactive” in each case.
As to `C=CC(=O)OCCC#N`, the Potency result in test [1], in test [2], in test [3] and in test [4] was “inactive” throughout.
Take `CCOC(=O)NCCC[Si](OCC)(OCC)OCC`: the Potency entry in test [1], in test [2], in test [3] and in test [4] was “inactive” throughout.
With `CCOC(=O)c1ccc(OC(=O)CCCCCN=C(N)N)cc1`, the result in test [1], in test [2], in test [3] and in test [4] was inactive.
For the molecule `CCOC(=O)CC(C(C)=O)C(C)=O`, the Potency result in test [1], in test [2], in test [3] and in test [4] was “inactive” throughout.
As for `N[C@H]1C(O)O[C@H](CO)[C@H](O)[C@@H]1O` (stereo partly drawn), the Potency result in test [1], in test [2], in test [3] and in test [4] was “inactive” throughout.
Take `O=c1ccc2ccccc2o1`: the Potency result in test [1], in test [2], in test [3] and in test [4] was “inactive” in each case.
With `CN(C)c1ccc(O)c2c1C[C@H]1C[C@H]3[C@H](N(C)C)C(=O)C(C(N)=O)=C(O)[C@@]3(O)C(=O)C1=C2O`, the Potency result in test [1], in test [2], in test [3] and in test [4] was “inactive” in each case.
`CCCCOC(=O)c1ccc(O)cc1`: the Potency result in test [1], in test [2] and in test [4] was “inactive” each time. The Potency in test [3] was 36 µM (active) and inactive.
As for `O=C(CCc1ccc(O)cc1)c1c(O)cc(O)cc1O`, the Potency result in test [1], in test [3] and in test [4] was “inactive” each time. For the same molecule, the Potency in test [2] was 57.7 µM (active).
`CCOC(=O)C1=C(C)NC(C)=C(C(=O)OC)C1c1cccc(Cl)c1Cl` (stereo not drawn): the Potency entry in test [1], in test [2], in test [3] and in test [4] was “inactive” throughout.
As to `CC1(C)S[C@@H]2[C@H](NC(=O)COc3ccccc3)C(=O)N2[C@H]1C(=O)O`, the Potency result in test [1], in test [2], in test [3] and in test [4] was “inactive” each time.
Consider `CO/N=C(/C(=O)N[C@@H]1C(=O)N2C(C(=O)O)=C(COC(N)=O)CS[C@H]12)c1ccco1`, for which the Potency entry in test [1], in test [2], in test [3] and in test [4] was “inactive” each time.
Take `NC(=O)N/N=C/c1ccc([N+](=O)[O-])o1`: the Potency result in test [1], in test [2], in test [3] and in test [4] was “inactive” throughout.
For the molecule `COc1ccccc1OCC1CNC(=O)O1` (stereo not drawn), the Potency entry in test [1], in test [2], in test [3] and in test [4] was “inactive” in each case.
Regarding `CCCCCC(CC)OC(=O)CCCOc1ccc(Cl)cc1Cl` (stereo not drawn), the Potency result in test [1], in test [2], in test [3] and in test [4] was “inactive” each time.
Regarding `C=CCCCCCCCC`, the Potency result in test [1], in test [2], in test [3] and in test [4] was “inactive” in each case.
For `O=C1CCCCCCCCCCCCCCO1`, the Potency entry in test [1], in test [2], in test [3] and in test [4] was “inactive” each time.
As for `Cc1ccccc1Br`, the Potency entry in test [1], in test [2], in test [3] and in test [4] was “inactive” throughout.
As for `CCC(C)(O)CCCC(C)C` (stereo not drawn), the Potency result in test [1], in test [2], in test [3] and in test [4] was “inactive” each time.
`Nc1ccc(N=Nc2ccccc2)c(N)n1`: the Potency result in test [1], in test [2], in test [3] and in test [4] was “inactive” throughout.
Consider `c1c[nH]cn1`, for which the Potency entry in test [1], in test [2], in test [3] and in test [4] was “inactive” each time.
Consider `CCCc1ccccc1`, for which the Potency result in test [1], in test [2], in test [3] and in test [4] was “inactive” throughout.
`Cc1cc(C)c(C(=O)O)c(C)c1`: the Potency entry in test [1], in test [2], in test [3] and in test [4] was “inactive” each time.
For `Clc1ccc2c(c1)C(N1CCNCC1)=Nc1ccccc1O2`, the Potency entry in test [1], in test [2], in test [3] and in test [4] was “inactive” throughout.
In the case of `CCCCC(CC)COC(=O)COc1cc(Cl)c(Cl)cc1Cl` (stereo not drawn), the Potency result in test [1], in test [2], in test [3] and in test [4] was “inactive” in each case.
For `c1ccc2[nH]ccc2c1`, the Potency entry in test [1], in test [2], in test [3] and in test [4] was “inactive” in each case.
With `CCC(O)OC(O)CC` (stereo not drawn), the Potency entry in test [1], in test [2], in test [3] and in test [4] was “inactive” throughout.
`CC(C)(Oc1ccc(CCNC(=O)c2ccc(Cl)cc2)cc1)C(=O)O`: the Potency result in test [1], in test [2], in test [3] and in test [4] was “inactive” in each case.
Consider `Fc1ccc(Br)cc1`, for which the Potency entry in test [1], in test [2], in test [3] and in test [4] was “inactive” in each case.
In the case of `CCc1nnc(NS(=O)(=O)c2ccc(N)cc2)s1`, the Potency entry in test [1], in test [2], in test [3] and in test [4] was “inactive” each time.
As for `COCC(=O)O`, the Potency entry in test [1], in test [2], in test [3] and in test [4] was “inactive” throughout.
For `CC(=O)CC(=O)Nc1ccc(S(=O)(=O)O)cc1`, the Potency entry in test [1], in test [2], in test [3] and in test [4] was “inactive” throughout.
Regarding `CC(=O)O[C@]1(C(C)=O)CC[C@H]2[C@@H]3C=C(Cl)C4=CC(=O)[C@@H]5C[C@@H]5[C@]4(C)[C@H]3CC[C@@]21C`, the Potency result in test [1], in test [2], in test [3] and in test [4] was “inactive” in each case.
In the case of `C[C@]12C[C@H](O)[C@H]3[C@@H](CCC4=CC(=O)CC[C@@]43C)[C@@H]1CC[C@@H]2C(=O)CO`, the Potency result in test [1], in test [2], in test [3] and in test [4] was “inactive” each time.
Take `CCCCC(CC)COC(=O)/C=C/c1ccc(OC)cc1` (stereo not drawn): the Potency entry in test [1], in test [2], in test [3] and in test [4] was “inactive” throughout.
For the molecule `c1cnc2cc3c(cc2n1)C1CNCC3C1`, the Potency result in test [1], in test [2], in test [3] and in test [4] was “inactive” each time.
